The list is not random: actives were taken first. Their share in the collection is about 2.7%.
TMEM16A act – activates or potentiates the mouse TMEM16A chloride channel; Q8BHY3; HEK293 TMEM16A/YFP-H148Q/I152L, iodide quench fluorescence; active compounds read low; B-score at 10 µM; 340,000 compounds, 0.3% hits;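 active = fluorescence-ratio B-score plate-corrected deviation score at least 3 library SD below zero, with starting fluorescence score within 5 deviations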;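 note: channel opened by trigger with iodide after compound preincubation; score built on the fluorescence ratio of max minus min over baseline; more negative score means more quench and so TMEM16A activation or potentiation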
TMEM16A inh – mouse TMEM16A channel inhibition, primary screen | Q8BHY3 | HEK293 TMEM16A/YFP iodide influx fluorescence, ionomycin | normalized B-score (activity score, 25-100; higher = stronger inhibition) at 10 µM | 310,000 compounds, 1.2% hits;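 active = ratio plate-corrected score three or more library SD toward inhibition, starting fluorescence score within five deviations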;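 note: score derived from kinetic fluorescence span divided by baseline fluorescence per well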
IDE cell activ – boosts human insulin-degrading enzyme activity in HEK cells; 340,000 compounds, 0.073% hits; FAbeta-B cleavage, fluorescence polarization; 0% vehicle, 100% cell-free pure enzyme wells; AID 493087; P14735; activation, % at 5.96 µM;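 active = activation above the mean of all tested compounds plus 3 SD, set per screening campaign, cut at about 17% in these data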
CHT block – inhibits the human high affinity choline transporter. Q9GZV3. CHT-expressing cells, membrane potential dye, choline response; active compounds read low. B-score at 10 µM. 310,000 compounds, 0.86% hits. AID 488975;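 active = B-score over 3 SD under the library average, and starting fluorescence ratio not unusually high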;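 note: choline stimulus applied at its EC90 after an EC20 pre-addition; B-score computed on integrated fluorescence ratio after choline addition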
Target sequence (Q9GZV3 whole entry, looked up): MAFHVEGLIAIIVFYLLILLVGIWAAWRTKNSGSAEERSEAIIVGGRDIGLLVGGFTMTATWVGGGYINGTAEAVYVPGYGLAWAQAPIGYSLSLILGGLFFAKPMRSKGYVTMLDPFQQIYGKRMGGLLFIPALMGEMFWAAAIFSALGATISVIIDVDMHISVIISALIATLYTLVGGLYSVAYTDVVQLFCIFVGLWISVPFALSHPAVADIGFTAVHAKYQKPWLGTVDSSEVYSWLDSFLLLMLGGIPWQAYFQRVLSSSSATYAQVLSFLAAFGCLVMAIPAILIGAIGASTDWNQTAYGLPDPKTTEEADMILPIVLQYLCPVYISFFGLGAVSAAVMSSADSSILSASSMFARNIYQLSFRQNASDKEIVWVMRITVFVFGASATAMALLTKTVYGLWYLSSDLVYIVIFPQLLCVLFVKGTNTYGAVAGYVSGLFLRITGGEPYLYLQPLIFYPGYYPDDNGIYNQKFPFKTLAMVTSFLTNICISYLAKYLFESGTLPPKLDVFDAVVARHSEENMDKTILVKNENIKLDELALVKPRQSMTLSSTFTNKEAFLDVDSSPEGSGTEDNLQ
CHT PAM – allosterically activates the human high affinity choline transporter | Q9GZV3 | CHT-expressing cells, membrane potential dye, choline EC20; active compounds read high; LV-AA mutant CHT in HEK293 cells | B-score at 10 µM | 310,000 compounds, 0.49% hits;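 active = initial fluorescence not abnormally high and integrated response B-score, plate-corrected, over 3 SD above library mean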
IDE inh – cellular human IDE inhibition. 320,000 compounds, 0.41% hits. HEK cells, FAbetaB cleavage, fluorescence polarization. inhibition, % at 5.59 µM. P14735. AID 434962;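 active = percent inhibition above the average of all tested compounds plus 3 SD, set per screening campaign, cut at about 16% in these data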;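 note: IDE supplied by intact live HEK cells; FP after avidin binding of uncleaved biotin substrate so inhibition keeps polarization high; 0% = DMSO wells and 100% = 60 µM reference IDE inhibitor Ii1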
CHT activ conf – human CHT activation, confirmatory screen; 2,500 compounds, 91% hits; activation, % at 10 µM; CHT-expressing cells, membrane potential dye fluorescence (FDSS); % of choline EC20–EC90 response window; HEK293 expressing CHT LV-AA mutant; choline added at its EC20; shares compounds with CHT PAM;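 active = primary screen active, with duplicate mean activation above negative control mean plus 3 SD, cut at about 11% in these data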
HEK293 MP dye – CHT activator counter-screen hit in parental HEK293 cells; shares compounds with CHT PAM; membrane potential dye fluorescence (FDSS); measured after EC20 choline addition; ratio readout change at 10 µM, hits read low; 2,500 compounds, 62% hits;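 active = duplicate-averaged ratio beyond 3 SD from buffer wells, up or down, though filed actives are nearly all decreases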
* marks the source's active call; other numbers are inactive results; i = inactive; / = not tested or not shown; ! = a repeat was not active.

SMILES	TMEM16A act	TMEM16A inh	IDE cell activ	CHT block	CHT PAM	IDE inh	CHT activ conf	HEK293 MP dye
CN(C)CCCn1c(NCc2ccc3c(c2)OCO3)nc2ccccc21	i	i	-6	i	i	-2	35*	-50*
CCCCn1c(N)c(N(CC)C(=O)C2CCC2)c(=O)[nH]c1=O	i	/	2	/	/	-1	/	/
CC(C)CCC(CCNCc1ccccn1)c1ccc(Cl)cc1 (centres undefined)	i	i	5	i	i	7	33*	i
CCN1/C(=C/c2cc[n+](C)cc2)C=Cc2cc(C)ccc21	i	i	-1	i	i	13	21*	-61*
COc1ccc(-c2cn(-c3ccc(OC)cc3)c3[n+]2-c2ccccc2CC3)cc1	i	i	0	i	9.5*	2	53*	i
Cc1c(Cl)cccc1NC(=O)COC(=O)c1c2c(nc3ccccc13)CCN(Cc1ccccc1)C2	i	i	3	i	i	2	21*	i
CCC/C(O)=C1\C(=O)CC(C)(C)CC1=Nc1cccc([N+](=O)[O-])c1	i	i	3	i	i	2	/	/
CCCCCCn1c(CN2CCN(Cc3ccccc3)CC2)nc2c1c(=O)n(C)c(=O)n2C	i	i	4	i	i	-2	24*	i
COc1ccc(Cl)cc1C(=O)Nc1ccncc1	i	i	4	i	i	-6	60*	-42*
CCN1C(=O)C(CC(=O)Nc2ccc(OC)cc2)N(CCc2ccccc2)C1=S (centres undefined)	i	i	4	i	i	-7	/	/
CCn1cc(C(=O)OC)c(=O)c2ccc(C)nc21	i	i	3	i	12*	3	79*	-75*
C[C@H]1COC(=O)[C@H](CC(=O)OC(C)(C)C)C/C=C\C[C@H](CC(=O)N(CCO)Cc2ccccc2)C(=O)N1	i	/	6	/	/	-1	/	/
CCCC[C@@H]1C[C@H]1[C@@H](NC(=O)c1cccs1)c1ccc(Cl)cc1	/	i	/	i	i	0	29*	i
Cc1ccc(OCc2cc(C(=O)NC3CCOC3)no2)cc1C (centres undefined)	i	i	-1	i	i	-4	/	/
COC(=O)Cn1cc(C(=O)OC)c2ccccc21	i	i	4	i	i	7	/	/
COc1ccc(CN2CCC(N(CCc3ccccc3)Cc3ccccc3)CC2)c(OC)c1	i	i	1	i	i	-3	22*	i
COc1ccc(CCNC(=O)CCCn2ncn3c(cc4occc43)c2=O)c(OC)c1	i	i	0	i	i	4	/	/
COc1ccc(/C=N/Nc2nn3cnnc3c3ccccc23)cc1	i	i	-3	i	i	-7	/	/
CCN(c1ccc(OC)cc1)S(=O)(=O)c1nnc(NC(=O)c2ccc(C)cc2)s1	i	i	5	i	i	2	/	/
Cc1cc(OCC(=O)NCCCN2CCOCC2)c2c(C)cc(=O)oc2c1	i	i	-1	i	6.5*	-1	60*	-52*
COC(=O)c1ccc2nc(C)cc(Nc3ccccc3C)c2c1	i	i	8	i	6.6*	0	44*	-44*
Cc1ccc([N+](=O)[O-])c(C(=O)N/N=C/c2cccnc2)c1	i	i	8	i	i	6	61*	-41*
OC1CNc2c(ccc3ccccc23)C1 (centres undefined)	i	/	1	/	/	/	/	/
O=S(=O)(c1ccccc1)N1CCN=C1SCc1ccc(Cl)c(Cl)c1	i	i	7	i	i	-1	/	/
CCN(CC)Cc1cc(Nc2ccnc3cc(Cl)ccc23)ccc1O	i	i	1	i	7.5*!	5	48*	-52*
SMILES	TMEM16A act	TMEM16A inh	IDE cell activ	CHT block	CHT PAM	IDE inh	CHT activ conf	HEK293 MP dye
COc1cc(OC)c(OC)cc1/C=N/NC(=O)c1ccc(=O)n(C)c1	i	i	5	i	i	7	43*	-29*
Oc1ccc2ccccc2c1N=Nc1ccccc1F	i	i	4	i	i	-4	/	/
CCN(CC)CCNC(=O)c1cc2c(-c3ccc(Cl)cc3)nn(C)c2s1	i	i	3	i	9.9*	1	33*	-21*
CCCCN(CCCC)CP(=O)(c1ccccc1)c1ccccc1	i	i	2	i	8.9*	4	31*	i
COc1ccccc1NS(=O)(=O)c1cn(C)cn1	i	i	-4	i	i	-2	/	/
N#CCOC(=O)[C@H](Cc1c[nH]c2ccccc12)NS(=O)(=O)c1ccc(Cl)cc1	i	i	1	i	i	5	/	/
N#Cc1ccc(-c2cn(-c3ccccc3)c3[n+]2CCCS3)cc1	i	i	-7	i	10*	2	62*	-65*
Brc1cc2c(cc1Br)OCCOCCOCCOCCO2	i	i	1	i	i	7	/	/
CN(C)c1cccc2c(/C=N/O)ccc(N(C)C)c12	i	i	8	i	i	4	50*	-41*
Cc1oc(-c2ccc(Cl)cc2)nc1CN1CCC(C(=O)NCCCN2CCCC(C)C2)CC1 (centres undefined)	i	i	2	i	i	-1	55*	-28*
O=C(CCc1ccccc1)NCC(c1ccco1)N1CCc2ccccc21 (centres undefined)	i	i	6	i	7.5*	-4	14*	i
CCCn1c(N)c(C(=O)COC(=O)/C=C/c2ccc(OC(F)F)c(OC)c2)c(=O)[nH]c1=O	i	/	-4	/	/	1	/	/
COc1ccc(OC)c2c(C)cc(N3CCN(C(=O)c4ccc(F)cc4)CC3)nc12	i	i	-2	i	6.5*	4	41*	-69*
COc1cc(OC)c2c(-c3cccc(-c4cccc(C)c4)c3)cc(=O)oc2c1	i	/	3	/	/	/	/	/
NC(=O)c1ccccc1NC(=O)CCc1ccccc1	i	i	0	i	i	-4	/	/
Cc1ccc([N+](=O)[O-])cc1-c1ccc(/C=N/NC(=O)CN2CCOCC2)o1	i	i	-4	i	i	2	51*	-51*

Screening data deposited in PubChem BioAssay by several laboratories.
